In PubChem BioAssay AID588382 (National Center for Advancing Translational Sciences (NCATS), 2011):
Where “and” joins values, the source holds several entries; their conditions need not be identical. Equal values may be shown once. Among all 1,300 compounds or so, about 150 (12%) were called active. Roughly 30% stayed inconclusive and do not appear here. The call rests on the fitted dose curve; in most records, active means well fitted cell-killing curve with a large enough effect; inconclusive means small, poorly fitted or top-dose-only effect, or effect the other way; inactive means flat fitted curve, though single readings scatter. The list comes from a sample in which actives are over-represented; it also holds similar structures and randomly drawn compounds. A call without a number means that no potency is given here.

assay: qHTS of small molecules that selectively kill Giardia lamblia: Hit Validation in HepG2 cytotox; details: cell viability; Potency: HepG2 cytotoxicity; series mostly up to 38.3 µM;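 further: compound exposure lasted overnight at 37 deg C; nearly all actives have a fitted effect of over 55% in size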
In short: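 HepG2 cells seeded and incubated overnight at 37 deg C, then 23 nL compound added by pintool and incubated overnight at 37 deg C. Viability read as ATP luminescence with ATPLite after 15 min at room temperature.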
Potency means the concentration at half of the fitted maximal effect.

Compound | Potency
Cc1cccc(N2CCN(C(=S)Nc3ccc4nc(N5CCN(C)CC5)cc(C)c4c3)CC2C)c1 (stereo unspecified) | 18.5 µM (active)
O=[N+]([O-])/C(Cl)=C(/NCCO)C(Cl)=C(Cl)Cl | inactive
CCCCCCCC(=O)N/N=C/c1ccc([N+](=O)[O-])o1 | inactive
Cc1ccc(CCN=c2c([N+](=O)[O-])nn(-c3ccccc3)n2O)cc1 | inactive
Cc1ccc(N=c2c([N+](=O)[O-])nn(-c3ccc4c(c3)OCCO4)n2O)cc1F | inactive
O=C(O)C=C(Br)Br | inactive
CC(C)C(=O)N1CCN(c2ccc(NC(=O)c3ccc([N+](=O)[O-])o3)cc2)CC1 | 5.85 µM (active)
COc1ccccc1C(=O)NC(=O)OCCn1c(C)cnc1[N+](=O)[O-] | inactive
CC/C=C1/N=C2C(=O)N(C)C(=O)N=C2N(C)N1 | 3.29 µM (active)
CCC(=O)N1CCN(c2ccc(NC(=O)c3ccc([N+](=O)[O-])o3)cc2)CC1 | 11.7 µM (active)
O=C(N/N=C/c1ccc([N+](=O)[O-])o1)C1CC1 | inactive
CC(C)CC(=O)NC(=S)NNC(=O)c1ccc([N+](=O)[O-])cc1 | inactive
CC(C)OC(=O)Nc1ccc2c(c1)N(C(=O)N1CCN(C)CC1)c1ccccc1CC2 | 0.521 µM (active)
COc1ccc(-n2nc([N+](=O)[O-])c(=NCCc3ccc(Cl)cc3)n2O)cc1 | inactive
O=C(CNc1ccc2ccccc2c1)N/N=C/c1ccc([N+](=O)[O-])o1 | inactive
CCN(CC)CCCNc1nc2ccccc2c2[nH]c3ccc(OC)cc3c12 | 2.61 µM (active)
O=[N+]([O-])c1nn(-c2ccc3c(c2)OCCO3)n(O)c1=NC1CCCCCC1 | inactive
Cc1cc(C)c2nc(NC(=O)c3ccc([N+](=O)[O-])o3)sc2c1 | inactive
Cc1nc2c(N=Nc3ccccc3F)c(N)nn2c(N)c1C#N | inactive
NC(=O)C1CCN(c2ncccc2[N+](=O)[O-])CC1 | inactive
O=[N+]([O-])c1nn(-c2ccc3c(c2)OCCO3)n(O)c1=NCc1ccccc1Cl | inactive
COC(=O)c1ccc(Nc2ccc3nonc3c2[N+](=O)[O-])cc1 | inactive
O=C(CSc1ccsc1[N+](=O)[O-])NCCc1ccccc1 | inactive
O=C(COc1cccnc1[N+](=O)[O-])Nc1cc(Cl)ccc1Cl | inactive
Cc1ncc([N+](=O)[O-])n1CCOC(=O)C12CC3CC(CC(C3)C1)C2 | inactive
COc1ccccc1NC(=O)C(=O)N/N=C/c1ccc([N+](=O)[O-])s1 | inactive

Compound | Potency
Cc1ccc(CNC(=O)CSc2ccsc2[N+](=O)[O-])cc1 | inactive
CC12CN3CC(C)(CN(C1)C3c1ccc([N+](=O)[O-])o1)C2 (stereo unspecified) | inactive
O=C(Cc1csc(Nc2nc(=S)[nH]c3ccccc23)n1)NCCCN1CCN(c2ccccc2F)CC1 | 16.5 µM (active)
CCOc1ccc(-c2cc(C(=O)N3CCN(c4ccccn4)CC3)c3ccccc3n2)cc1 | 1.65 µM (active) and 414 nM (active)
NC(=O)c1c(NC(=O)CCCn2cnc([N+](=O)[O-])n2)sc2c1CCCC2 | inactive
CN(C)/[N+]([O-])=N/Oc1ccc([N+](=O)[O-])cn1 | inactive
COc1nn(C(C)C(=O)N2N=C(C(F)F)CC2(O)C(F)F)cc1[N+](=O)[O-] (stereo unspecified) | inactive
CC1CCCN(C(=O)c2ccc([N+](=O)[O-])o2)C1 (stereo unspecified) | inactive
O=C(Nc1ccccc1N1CCN(C(=O)c2ccccc2)CC1)c1ccc([N+](=O)[O-])o1 | inactive
CNc1nnc(-c2ccc(N(C)C)cc2)s1 | 4.14 µM (active)
Cn1nc(-c2cccnc2)nc2c(=O)n(C)c(=O)nc1-2 | 3.69 µM (active)
CC(NC(=O)c1ccc(N(C)C)c([N+](=O)[O-])c1)c1ccc(-n2ccnc2)cc1 (stereo unspecified) | inactive
Cc1cc(C)nc(N/N=C/c2ccc(Cl)cc2)n1 | inactive
Cc1ccccc1N1CCN(Cc2ccc([N+](=O)[O-])o2)CC1 | inactive
CC(C)C(=O)NC(=S)Nc1ccc(S(=O)(=O)N2CCCC2)cc1 | inactive
CC(C)c1ccc(N=c2c([N+](=O)[O-])nn(-c3ccc4c(c3)OCCO4)n2O)cc1 | inactive
CC(NC(=O)Cn1cc(Br)c([N+](=O)[O-])n1)c1ccccc1 (stereo unspecified) | inactive
CCCOC(=O)/C(=C\c1ccc([N+](=O)[O-])o1)NC(=O)c1ccccc1 | inactive
CN(C)c1cc(NC(=O)CNC(C)(C)CC(C)(C)C)c2ccccc2n1 | inactive
O=C(CCCn1cnc([N+](=O)[O-])n1)Nc1ccc(F)c(Cl)c1 | inactive
O=C1NC(=O)/C(=C\c2ccc(Oc3ccc([N+](=O)[O-])cn3)cc2)S1 | inactive
O=C(NC1CCS(=O)(=O)C1)c1ccc(N2CCCCC2)c([N+](=O)[O-])c1 (stereo unspecified) | inactive
COCCn1c(C)cc(C(=O)COc2cccnc2[N+](=O)[O-])c1C | inactive
O=[N+]([O-])c1nn(-c2ccccc2)n(O)c1=NCCc1ccccc1 | inactive
Nc1nc(Cl)nc2c1ncn2[C@H]1C[C@H](O)[C@@H](CO)O1 | inactive
Cc1cccc(CCN=c2c([N+](=O)[O-])nn(-c3ccccc3)n2O)c1 | inactive

Compound | Potency
Brc1ccc(CNc2nc3ccccc3n2CCN2CCCCC2)cc1 | inactive
CCc1cccc(N=c2c([N+](=O)[O-])nn(-c3ccc4c(c3)OCCO4)n2O)c1 | inactive
COc1ccc(NS(=O)(=O)c2ccc(C)cc2)c([N+](=O)[O-])c1 | inactive
Cc1ccc([C@@H]2CC=C(C(=O)O)CN2S(=O)(=O)c2ccc(C)cc2)cc1 | inactive
CCOC(=O)N=Nc1c2ccccc2c2nc3no[nH]c3nc12 | 0.736 µM (active)
Cc1cc(N2CCN(C)CC2)nc2ccc(NC(=S)N3CCN(c4cccc(Cl)c4)CC3)cc12 | inactive
CN(C)c1ccc(N=Nc2ccccc2C(=O)O)cc1 | inactive
CC(NC(=O)C12CC3CC(CC(C3)C1)C2)C(=O)NN=Cc1ccc([N+](=O)[O-])o1 (stereo unspecified) | inactive
O=C(c1ccc([N+](=O)[O-])o1)N1CCc2ccccc2C1 | inactive
O=c1c([N+](=O)[O-])cccn1Cc1ccccc1Cl | inactive
Cc1ccc(CNC(=O)c2cc(-c3ccccc3C)n(CC3CC(c4cccc([N+](=O)[O-])c4)=NO3)n2)cc1 (stereo unspecified) | inactive
Cc1ccc2c(c1)c1nc3ccccc3nc1n2C | inactive
CC(C)(C)[C@H](N)C(=O)N[C@H]1CCC2C3CC=C4C[C@@H](O)CC[C@]4(C)C3CC[C@@]21C (stereo partly specified) | 2.33 µM (active)
Cc1nc2cc(NC(=O)c3ccc([N+](=O)[O-])s3)ccc2s1 | inactive
O=[N+]([O-])c1ccc2c3n([n+]([O-])c2c1)CCN=C3c1ccc(Cl)cc1 | inactive
CCOC(=O)N/N=C\c1ccc([N+](=O)[O-])s1 | inactive
O=C(CSc1ccsc1[N+](=O)[O-])NC1CCCC1 | inactive
Cc1ccccc1C(=O)N1CCN(c2ccc(NC(=O)c3ccc([N+](=O)[O-])o3)cc2)CC1 | 3.29 µM (active)
O=[N+]([O-])c1ccc(O/N=[N+](\[O-])N2CCCCC2)c([N+](=O)[O-])c1 | inactive
COc1ccc(C(=O)NC2CCN(S(=O)(=O)c3ccc(F)cc3)CC2)cc1 | inactive
Cc1ncc([N+](=O)[O-])n1CCOC(=O)NC(Nc1ccc(F)cc1)C(Cl)(Cl)Cl (stereo unspecified) | inactive
CC(=O)OCON[N+]([O-])=NC(C)C | inactive
CC(NC(=O)COc1cccnc1[N+](=O)[O-])c1ccc(Cl)cc1Cl (stereo unspecified) | inactive
COc1cc(/C=C2\SC(=O)N(Cc3ccc(Cl)cc3)C2=O)cc([N+](=O)[O-])c1O | inactive
COc1ccc(Cn2cnc([N+](=O)[O-])c2)cc1[N+](=O)[O-] | inactive
Fc1ccc2cc(-c3ccsc3)ncc2c1 | inactive

Compound | Potency
NC(=S)NN=C1CCCCCCCC1 | inactive
COc1ccc(NC(=O)c2ccco2)c(NC(=O)c2ccc([N+](=O)[O-])cc2)c1 | inactive
Cc1ccc(OCC(=O)Nc2ccc(C)c(F)c2)c([N+](=O)[O-])n1 | inactive
Cc1cnc([N+](=O)[O-])n1CCOC(=O)NC(=O)c1ccccc1Cl | inactive
O=c1c(-c2ccc(F)cc2)coc2cc(O)ccc12 | inactive
O=C(c1ccc([N+](=O)[O-])o1)N1CCc2ccccc21 | inactive
N#Cc1c(Nc2ccccc2)[n+]([O-])c2ccc(Cl)cc2[n+]1[O-] | 3.29 µM (active)
COc1ccc(OC)c(CCNC(=O)CSc2ccsc2[N+](=O)[O-])c1 | inactive
C(=C\c1nc2ccccc2s1)/c1ccc2c(c1)OCO2 | 2.07 µM (active)
CCN(CC)CCOC(=O)c1ccc(N/C=C(/C#N)c2nc(-c3cc4ccccc4oc3=O)cs2)cc1 | inactive
COc1ccc(NC(C)C(=O)N/N=C/c2ccc([N+](=O)[O-])s2)cc1 (stereo unspecified) | inactive
COc1ccc(-c2nc3c(=O)n(C)c(=O)nc-3n(C)n2)cc1 | 1.85 µM (active)
O=c1sc(N2CCN(c3ccc(F)cc3)CC2)nc2ccsc12 | inactive
O=C(c1ccc([N+](=O)[O-])o1)N1CCN(c2nc3ccc(F)cc3s2)CC1 | inactive
O=C(COc1cccnc1[N+](=O)[O-])Nc1cccc(S(=O)(=O)N2CCCCC2)c1 | inactive
COc1ccc(NC(=O)c2ccc([N+](=O)[O-])o2)cc1 | 3.69 µM (active)
CCOC(=O)C1=C(C)N=c2s/c(=C/c3cccc([N+](=O)[O-])c3O)c(=O)n2C1c1ccc(OC)cc1OC (stereo unspecified) | inactive
CCCCC(=O)Nc1ncc([N+](=O)[O-])s1 | inactive
O=C(COc1cccnc1[N+](=O)[O-])NCc1cccs1 | inactive
CC1CCCCC1NC(=O)COc1cccnc1[N+](=O)[O-] (stereo unspecified) | inactive
CSC1SCC2C(=O)N(C)C(C(C)C)C(=O)OCC(NC(=O)c3cnc4ccccc4n3)C(=O)NC(C)C(=O)N(C)C1C(=O)N(C)C(C(C)C)C(=O)OCC(NC(=O)c1cnc3ccccc3n1)C(=O)NC(C)C(=O)N2C (stereo unspecified) | 0.0117 µM (active)
S=C(NCCc1ccccc1)N/N=C/c1cccs1 | inactive
COc1cc(/C=C/c2onc(C)c2[N+](=O)[O-])cc(OC)c1OC | inactive
